In PubChem BioAssay AID493194 (Broad Institute, 2011):
Measured potencies and affinities stand elsewhere. Inconclusive results are not listed. Active and inactive are the calls of the source.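 Rule for the calls: active = a valid curve of falling signal whose half-effect concentration is at most ten times the top tested dose; inconclusive = flat curve at 30 to 70% inhibition, or poor fit; inactive = signal rise, flat within 30%, or potency beyond limit.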

What follows are compounds tested against Scavenger receptor class B member 1 (Mus musculus) (UniProt Q61009) (assay: inhibitors of SR-BI mediated HDL lipid uptake, dose response, ldlA[mSR-BI] cells, fluorescence, cherry pick (AID 493194;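 note: CHO cells lacking LDL receptor and overexpressing mouse SR-BI; cellular uptake of fluorescently labeled HDL measured as cell fluorescence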)). Conditions: CHO ldlA[mSR-BI] DiI-HDL uptake fluorescence, 3 h; series mostly up to 35 µM.
Scavenger receptor class B member 1 (Mus musculus), sequence (Q61009 whole entry, looked up): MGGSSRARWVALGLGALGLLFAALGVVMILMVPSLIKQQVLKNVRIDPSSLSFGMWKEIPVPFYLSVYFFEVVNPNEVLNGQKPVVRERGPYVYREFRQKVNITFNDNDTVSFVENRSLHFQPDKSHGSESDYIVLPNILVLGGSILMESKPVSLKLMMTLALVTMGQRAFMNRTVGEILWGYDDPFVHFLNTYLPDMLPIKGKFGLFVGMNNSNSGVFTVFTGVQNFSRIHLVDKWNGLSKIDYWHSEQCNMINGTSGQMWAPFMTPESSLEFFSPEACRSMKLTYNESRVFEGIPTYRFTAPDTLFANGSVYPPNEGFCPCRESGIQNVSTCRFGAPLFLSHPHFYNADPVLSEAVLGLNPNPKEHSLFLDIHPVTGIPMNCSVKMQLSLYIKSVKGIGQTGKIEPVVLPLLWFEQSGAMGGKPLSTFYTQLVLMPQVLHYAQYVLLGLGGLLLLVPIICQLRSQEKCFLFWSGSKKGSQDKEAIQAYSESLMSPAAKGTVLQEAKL

outcome, inactive:
Cc1ccc(S(=O)(=O)NCc2ccc(C(=O)NCCc3ccc(S(N)(=O)=O)cc3)cc2)cc1, O=C(/C=C/c1ccco1)Nc1cccc(NC(=O)/C=C/c2ccco2)n1, COc1ccc(OC)c2[nH]c(C(=O)N3CCC(C(=O)O)CC3)cc12, CC(=O)c1c(C)[nH]c(C(=O)OCc2nc3ccsc3c(=O)[nH]2)c1C, O=c1cc(N2CCCCC2)c(-c2ccccc2)nn1Cc1cccc(F)c1, CC(C)(C)C(=O)Nc1sc2c(c1-c1nc3ccccc3[nH]1)CCCC2, O=C(Nc1ccccc1)C1=C(O)CC(c2ccoc2)CC1=Nc1ccccc1 (configuration not stated), CCOC(=O)C(=O)Nc1nc(-c2ccc3c(c2)CCN3C(=O)C2CC2)c(C)s1, CC(=O)c1ccc(N2CCN(C(=O)c3cc(-c4cccnc4)nc4ccc(Br)cc34)CC2)cc1, COc1ccc(NC(=O)C2CCN(C(=O)c3ccc(OC)cc3)CC2)cc1, COc1cc2c(cc1OC)-c1cc(OCc3ccccc3Cl)nc(=O)n1CC2, CCOC(=O)N1CCC(NC(=O)c2ccc3c(c2)N(Cc2ccc(F)cc2)CCS3)CC1, CN1CCC2CC1c1cc(-c3ccc(C(F)(F)F)cc3)ccc12 (configuration not stated), CC(=O)Oc1ccc(C(=O)Cc2ccc3ccccc3n2)c(O)c1C, CCCCC(=O)Nc1nc(C)c(-c2csc(Nc3ccc(Cl)cc3)n2)s1, O=C1C2CCCN2C(=O)N1CCCN1CCN(c2ccc([N+](=O)[O-])cc2)CC1 (configuration not stated), COc1ccc(-c2csc(N3CCN(c4cc(C)nc5ccccc45)CC3)n2)cc1OC
